Results published in PubChem BioAssay AID602296 (Broad Institute, 2012).
About 190 (9.5%) of roughly 2,000 compounds were called active. About 14% were inconclusive and are not listed.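 Rule for the calls: active = fitted activation curve crossing 40% at a concentration no higher than the sample's top valid tested dose; inconclusive = flat fitted curve at 30% to 70% activation, or poor curve fit; inactive = signal decrease, flat curve within 30%, or the rest.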 A selection follows.

test: HSF-1 reporter activators over prolonged exposure, confirmation, cell-based, mouse, luciferase, cherry-pick, dose (AID 602296); settings: NIH3T3-HGL HSF-1 response element luciferase, 48 h; series mostly up to 26 µM;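 note: test compounds applied by themselves with no MG132 co-treatment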

outcome, inactive:
Cc1onc(-c2ccccc2)c1C(=O)N/N=C/c1cccc(O)c1, C=CCc1ccc(OCC(O)CO)c(OC)c1 (centres undefined), NC(=O)c1ccc(NC(=O)CC23CC4CC(CC(Br)(C4)C2)C3)cc1, Cc1cccn2c(=O)nc(SCC(=O)N3N=C(c4cccs4)CC3c3ccc(F)cc3)nc12 (centres undefined), O=C(NNc1c(F)c(F)cc(F)c1F)c1ccc(Cl)nc1, CCOc1ccc(CN(C)CC(O)COC(c2ccc(OC)cc2)c2ccc(OC)cc2)cc1 (centres undefined), O=C(/C(=N/N=C/c1ccc(O)c(O)c1)c1ccccc1)c1ccccc1, Cc1ccc(Cl)c2c1=NC(=O)C=2c1[nH]c(=S)[nH]c1O, Cc1ccc(N(Cc2ccc(C(=O)Nc3ccccc3C(=O)NCc3ccco3)cc2)S(C)(=O)=O)cc1C, CC(C)=C1C2CCC1C1C(=O)N(c3nc(-c4ccccc4)c(C)s3)C(=O)C21 (centres undefined), COc1ccc(CCNC(=O)C2CCCN(Cc3nc(-c4ccccc4C)oc3C)C2)cc1OC (centres undefined), O=C1[C@@H]2Cc3c([nH]c4ccccc34)C(c3ccc([N+](=O)[O-])cc3)N2C(=O)CN1C1CC1 (some centres undefined), CC(=O)c1ccc(N=C2C(=O)Nc3ccccc32)cc1, Cc1ccc(-c2[nH]c3ccccc3c2C(C[N+](=O)[O-])c2ccco2)cc1 (centres undefined), Cc1cc(Sc2nnc(N)s2)c2ccccc2n1, CC12CN(C(=S)Nc3ccccc3)CC(C)(CN(C(=S)Nc3ccccc3)C1)C2=O, COC(=O)Nc1ccc(S(=O)(=O)N2CCC(C(=O)N3CCCC(C)C3)CC2)cc1 (centres undefined), COc1ccccc1C(=O)NCCCNC(=O)c1ccccn1, COc1cc(-c2nnc(SC/C=C/c3ccccc3)n2N)cc(OC)c1OC, NCCCCCc1nnc(SC/C=C/c2ccccc2)o1, COc1cccc(-c2c(C(=O)N/N=C(\C)c3ccc(Cl)s3)nnn2-c2nonc2N)c1, C=C(C)Cn1c(SCC(=O)O)nnc1-c1ccc(OC)cc1, CC(=O)COc1cccc2ccc(/C=C/c3ccc(Br)s3)nc12, Cc1[nH]n(-c2ccccc2)c(=O)c1C(C[N+](=O)[O-])c1ccc(F)cc1 (centres undefined), S=c1[nH]nc(-c2cc(-c3ccccc3)n[nH]2)n1/N=C/C(Br)=C/c1ccccc1, C=CCn1c(C2CCCCC2)n[nH]c1=S, COc1ccc2cc(S(=O)(=O)N3CCCCC3)ccc2c1S(=O)(=O)N1CCCCC1, CCOC(=O)COc1ccc(/C=C2/SC(=Nc3ccccc3)N(Cc3cccnc3)C2=O)cc1OC, CCCCc1nnc(NC(=O)C(C)Sc2nc(C)cc(=O)[nH]2)s1 (centres undefined), CCn1c(CNC(C)=O)nnc1SCC(=O)c1ccc(Br)cc1, COc1ccc(C(CCNCc2ccccc2)c2ccc(F)cc2)cc1 (centres undefined), Nc1cnn(Cc2ccc(F)cc2)c1, CC1=CC(C)(C)Nc2ccc(OC(=O)C(Cc3ccccc3)N3C(=O)c4ccccc4C3=O)cc21 (centres undefined), CCOc1ncccc1C(=O)N(C)CC1COc2ccccc2O1 (centres undefined), O=C(CCCN1C(=O)c2cccc3cccc(c23)C1=O)Nc1ccon1, CCN(CC)CCOc1ccc(/C(=C(/Cl)c2ccccc2)c2ccccc2)cc1, CCCCN(C)C(=O)C1CCC(CNS(=O)(=O)c2ccc3c(c2)CC(C)N3C(=O)C2CC2)CC1 (centres undefined), Brc1ccc2c(c1)C(c1cccnc1)=NNC(c1cccs1)=N2, Cc1ccc(-n2c(C)cc(C(=O)COc3c(CO)cc(F)cc3CO)c2C)cc1C, Cc1c(NC(=O)CSc2nnc3c4ccccc4n(CCc4ccccc4)c3n2)c(=O)n(-c2ccccc2)n1C, CC(=O)Nc1ccc(N2C(=O)C3C4CC(=O)C(c5ccccc54)C3C2=O)cc1 (centres undefined), O=c1[nH]c(CSc2ccccn2)nc2c1oc1ccccc12, C=CCn1c(COc2ccc(CC)cc2)nnc1SC/C(O)=C(\C#N)c1nc2ccccc2[nH]1, S=C(NCCSCc1ccc(Cl)c(Cl)c1)Nc1ccccc1, O=C(CSC1=NCCN1)Nc1cccc(C(F)(F)F)c1, CC1(C)CC(=O)C2=C(C1)N1C(=C(C#N)C2c2ccc(Cl)cc2)N=C(N)c2ccccc21 (centres undefined), O=C(CNS(=O)(=O)c1ccc(Br)s1)NCc1ccccc1, Cc1ccc(CNC(=O)Cn2ccc3ccccc3c2=O)o1, CNC(=O)N(O)C1N(/N=C/c2c(F)cccc2Cl)C(=S)SC1(C)C (centres undefined), FC(F)(F)c1ccc(Sc2nnc(-c3cccs3)n2CC2CCCO2)nc1 (centres undefined), Clc1ccc(CCNc2nc3ccccc3n3nnnc23)cc1, O=C(Nc1cccc(Cl)c1)N1CCC(CO)(CCOc2ccccc2)CC1, COc1ccc(/C=C/C(=O)c2ccc(O)cc2)cc1COc1ccc(F)cc1, Oc1cc(-c2ccccc2)c2ccccc2c1, Cc1nc2cc3nc(C(F)(F)F)[nH]c3cc2[nH]1, COc1ccccc1CCC(=O)OCC(=O)Nc1c(Br)cc(C)cc1Br, O=C(NCCc1ccc(O)c(O)c1)C1COc2ccccc2O1 (centres undefined), CC(NC(=O)c1ccc(C(C)(C)C)cc1)C(c1cccs1)N1CCOCC1 (centres undefined), CCNC(=O)C(=O)NCc1ccncc1, CCn1cnc2c1c(=O)n(Cc1nnc3n1-c1ccccc1SC3)c(=O)n2Cc1ccccc1, N#Cc1cc(Cl)c(NCC2CCCO2)cc1C#N (centres undefined), Cc1ccc(S(=O)(=O)NNC(=O)c2sc3nc(C)cc(C)c3c2-n2cccc2)cc1, Clc1ccc(CO/N=C/c2c(-c3ccccc3)nc3n2CCS3)c(Cl)c1, Cc1ccc(-c2nc3ccccc3[nH]2)cc1NC(=O)c1ccc2c(c1)OCO2, COc1cccc(NC=C2C(=O)OC3(CCCCC3)OC2=O)c1, Cc1sc2nc(CSc3cccc(C(F)(F)F)c3)[nH]c(=O)c2c1C, COc1ccc(N2C(=O)CC(Sc3nnnn3-c3ccc(F)cc3)C2=O)cc1 (centres undefined), CC(C(=O)Nc1ccccc1Br)N1c2cccc3cccc(c23)S1(=O)=O (centres undefined), CC(=O)c1ccc(N2CCN(C(=O)c3n[nH]c4ccccc34)CC2)cc1, Cc1ccc(C(=O)Cn2nnc(-c3ccccc3-n3cnnn3)n2)cc1, COc1ccccc1NC(=O)C1=C(C)NC2=C(C(=O)CC(c3ccc(OC)c(OC)c3)C2)C1c1coc2ccccc2c1=O (centres undefined), Cc1ccc(S(=O)(=O)N(C)c2ccc(C)c([N+](=O)[O-])c2)cc1, CCOC(=O)C1=C(C)Nc2nc3ccccc3n2C1c1ccncc1 (centres undefined), COc1ccc(NC(=O)C(NCC(C)C)c2ccccc2)cc1Cl (centres undefined), O=S(=O)(c1ccc(-n2cnnn2)cc1)N1CCNCC1, CCCCCCCCCCCC(=O)c1c(O)cccc1O, O=C(NC1CCCN(Cc2ccccc2F)C1)c1cccs1 (centres undefined), O=C(O)c1cc([N+](=O)[O-])c(NCCC2=CCCCC2)c([N+](=O)[O-])c1, O=C(Nc1cccc(Cl)c1)C1CCCN(S(=O)(=O)c2ccc(F)cc2)C1 (centres undefined), COC(=O)Nc1ccc(S(=O)(=O)Nc2cccc3ccccc23)cc1, O=C(CCn1c(=O)oc2ccccc21)Nc1ccccc1, CC1(C)Cc2nc(NCCN3CCOCC3)c(C#N)cc2CO1, CC(=O)C1=C(O)C(=O)N(c2nccs2)C1c1ccccc1 (centres undefined), Cc1[nH]nc(-c2ccc(O)c(C)c2O)c1-c1cnn(-c2ccccc2)c1, CCOC(=O)C1=C(C)Nc2ncnn2C1c1ccc2c(c1)OCO2 (centres undefined), COCCCNC(=O)c1c[nH]c2ccc(S(=O)(=O)N3CCc4ccccc43)cc2c1=O, NS(=O)(=O)c1ccc(CCNC(=O)c2ccc([N+](=O)[O-])s2)cc1, CC(=O)Cc1cc(O)c2ccccc2c1OC(=O)c1ccccc1, O=C1CC(NNc2ccccc2)C(=O)N1c1ccccc1 (centres undefined), CCOC(=O)c1c(NC(=O)c2nn(CC)cc2Br)c(C#N)nn1-c1ccccc1, Cc1cc(NC(=O)c2cc(C)on2)n(-c2ccccc2)n1, Cc1oc2ccc(NS(=O)(=O)c3ccc(C(C)(C)C)cc3)cc2c1C(=O)Nc1ccccc1, CCCc1[nH]nc2c1C(c1cc(OC)ccc1F)C(C#N)=C(N)O2 (centres undefined), O=C(CN1C(=O)NC(Cc2c[nH]c3ccccc23)C1=O)Nc1cccc(S(=O)(=O)N2CCOCC2)c1 (centres undefined), CCOC(=O)C(C)(C)N(Cc1ccc(C)cc1)S(=O)(=O)c1ccc(Cl)c([N+](=O)[O-])c1, Oc1ccc(-c2cnc(-c3ccc(O)cc3)nc2)cc1, Cc1cccc2cc(CN(Cc3ccco3)C(c3nnnn3CCc3ccccc3)C(C)C)c(=O)[nH]c12 (centres undefined), COCCNC(=O)c1cccc(OC2CCN(Cc3ccc(Cl)c(F)c3)CC2)c1, CCCCOCCCN1CC(=O)N2[C@@H](Cc3c([nH]c4ccccc34)C2(C)C)C1=O, Cc1ccc(-c2cc(C(F)(F)F)c(C#N)c(SCC(=O)O)n2)cc1, CCOC(=O)C1=C(c2ccccc2)NC(=O)NC1c1cc(Br)c(O)c(OC)c1 (centres undefined), CCCn1nc([N+](=O)[O-])c(C(C#N)c2nc3ccccc3o2)c(Cl)c1=O (centres undefined), O=C(COC(=O)c1ccc(S(=O)(=O)NCc2ccco2)cc1)Nc1ccccc1OC(F)F, Cc1cc(C)nc(Sc2nc(Cl)nc(N(c3ccccc3)c3ccccc3)n2)n1
